# Source: PubChem
# An excerpt weighted towards active compounds, which were near 4.8% of everything screened.
# hgDAF12 agonist – activates the H. glycines DAF-12 receptor ligand-binding domain; HEK293 GAL4-hgDAF12 UAS-luciferase reporter, agonist luminescence; normalized to butyrate control; activation, % at 6.8 µM; 370,000 compounds, 1.8% hits;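 active means activation above a cutoff set at the mean of all screened compounds plus 3 SD, cut at about 10% in these data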;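 further: 0% = DMSO wells and 100% = sodium butyrate wells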
# hcDAF12 agonist – H. contortus DAF-12 activation, primary screen; HEK293 hcDAF-12 lit1-tk-luc reporter, luminescence; 0% DMSO, 100% Δ7-dafachronic acid; activation, % at 6.8 µM; 370,000 compounds, 1.4% hits; AID 652067;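 active means activation above the mean of all tested compounds plus 3 SD, cut at about 5.5% in these data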;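 further: 100% = response to 3 µM Δ7-dafachronic acid high control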
# SMARCA2 activ – activators of SMARCA2 function | MG213 cells, MMTV-luciferase reporter, dexamethasone, overnight | AID 652017 | activation, % at 9.1 µM | 370,000 compounds, 1% hits; in the data active means activation above about 7.8%;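 further: 0% = vehicle wells and 100% = reference activator wells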
# DAX1 inh-1 – DAX1 (NR0B1) inhibition, primary screen; HEK293T StAR-luciferase reporter, SF-1/DAX-1 repression relief; inhibition, % at 6.8 µM; AID 652010; 370,000 compounds, 1.1% hits;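 active means inhibition above the mean over all tested compounds plus 3 SD, cut at about 3.6% in these data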;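 further: 0% = DAX-1 cells with DMSO and 100% = cells lacking DAX-1 with DMSO; higher inhibition means more luminescence from relief of DAX-1 repression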
# DAX1 inh-2 – inhibits human nuclear receptor DAX1; HEK293 Gal4-DAX1 luciferase reporter, luminescence; inhibition, % at 6.75 µM; 340,000 compounds, 0.99% hits;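 active means inhibition above the mean over all tested compounds plus 3 SD, cut at about 4.2% in these data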;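 further: 0% = DAX1-transfected cells with DMSO and 100% = empty-vector control cells with DMSO; inhibition shows as a rise in luminescence from relieved DAX1 repression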
# Target sequence (P51843 207-470 limits assumed): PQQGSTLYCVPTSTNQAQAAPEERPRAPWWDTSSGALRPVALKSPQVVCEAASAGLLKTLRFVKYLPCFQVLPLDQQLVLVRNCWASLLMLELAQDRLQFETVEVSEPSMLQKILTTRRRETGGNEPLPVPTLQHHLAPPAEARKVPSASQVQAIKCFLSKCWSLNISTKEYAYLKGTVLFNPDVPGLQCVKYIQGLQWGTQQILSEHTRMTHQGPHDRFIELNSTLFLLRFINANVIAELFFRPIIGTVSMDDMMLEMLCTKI
# ssDAF-12 act – S. stercoralis DAF-12 activation, primary screen. 370,000 compounds, 1% hits. activation, % at 6.8 µM. HEK293 ssDAF-12/GRIP1 lit1-tk-luc reporter, luminescence; % of 3 µM dafachronic acid response. AID 652126;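 active means activation above the mean over all tested compounds plus 3 SD, cut at about 0.9% in these data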;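 further: 0% = DMSO-only wells and 100% = 3 µM delta7-dafachronic acid wells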
# SMARCA2 act conf – SMARCA2 activation, confirmation screen; shares compounds with SMARCA2 activ; MG213 cells, MMTV-luciferase with dexamethasone, luminescence, overnight; MG213 cells expressing E1A, Rb sequestered; DMSO wells 0%, reference activator 100%; activation, % at 9.1 µM; 3,500 compounds, 30% hits; AID 652260;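 active means activation above its plate's cutoff, the mean activation of tested wells plus 3 SD, cut at about 7.9% in these data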
# VP16 Luc act – GAL4-VP16 reporter activation counter-screen. activation, % at 9.1 µM. HEK293 GAL4-VP16 pG5luc reporter, luciferase luminescence; scaled: DMSO wells 0%, SAHA wells 100%. shares compounds with SMARCA2 activ. 3,500 compounds, 41% hits;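 active means activation above the solvent-only control well mean plus 3 SD, averaged across control plates, cut at about 5.2% in these data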
# * marks the source's active call; other numbers are inactive results; x = no result shown.
SMILES,hgDAF12 agonist,hcDAF12 agonist,SMARCA2 activ,DAX1 inh-1,DAX1 inh-2,ssDAF-12 act,SMARCA2 act conf,VP16 Luc act
CCC(=O)Nc1ccc(N2CCC(C)CC2)cc1,4,2,9.6*,0,1,-1,4,4
COc1ccc(-c2ccc(SCC(=O)NC3CCCCC3)nn2)cc1OC,5,4,8.5*,0,2,-1,11*,5
O=C(N/N=C/c1ccccc1OCc1ccccc1)c1cccnc1,-1,-2,1,0,0,-2,x,x
COC(=O)Cc1nnn2c1[C@H](C)[C@@H](OC)c1ccc(C(F)(F)F)cc1-2,-1,-1,11*,0,x,-1,0,3
CC(=O)c1c(C)[nH]c(-c2ccccc2)nc1=S,3,5,11*,1,-1,0,-3,0
CCCC(=O)NC(c1ccccc1OC)c1ccc2cccnc2c1O (configuration not stated),x,x,x,x,-3,x,x,x
COc1ccccc1C(CC(=O)O)NS(=O)(=O)c1ccc2c(c1)N(C(C)=O)CC(C)O2 (configuration not stated),-1,2,10*,0,1,-1,-5,-2
Cc1cccc(NC(=O)CN2C(=O)N/C(=C/c3ccc(C)o3)C2=O)c1,-1,-2,9.1*,1,3,-1,2,1
O=C(Cn1sc2ccccc2c1=O)NC12CC3CC(CC(C3)C1)C2,x,x,x,x,1,x,x,x
CC1(C)Cc2c(sc3nc(SCC(=O)N4CCOCC4)nc(N)c23)CO1,-1,-1,-1,1,-1,-1,x,x
O=C(Nc1ccc(-c2cnco2)cc1)c1ccc(F)cc1F,10,0,4,0,3,-1,x,x
C/C(=N\N(c1ccccc1)c1ccccc1)c1ccc(O)cc1,-1,-2,3,0,2,-1,x,x
c1ccc2nc3c(nc2c1)c1ccccc1n3CCN1CCOCC1,10,2,11*,-1,2,-1,7.9*,4
N#Cc1c2nc3ccccc3nc2n2cc(NC(=O)c3ccc(F)cc3)ccc12,0,2,-1,-1,-1,-1,x,x
CCc1nc2ccccc2nc1N1CCN(S(=O)(=O)c2ccc(Cl)cc2)CC1,-2,0,9.4*,0,1,-1,-3,0
CC1(Cc2ccccc2Cl)C(=O)Nc2ccc(OC(F)(F)F)cc21 (configuration not stated),0,-3,-3,0,x,-1,x,x
COc1ccc(CNc2nc3ccccc3s2)cc1OC,2,1,0,0,-1,-1,x,x
Cc1ccc(C(=O)N2CCN(Cc3ccc4c(c3)OCO4)CC2)o1,0,-1,-5,0,0,-2,x,x
Cc1cc(C=C2C(=O)c3ccccc3C2=O)c(C)n1-c1ccc(C(=O)O)cc1,0,1,-1,0,1,0,x,x
N#Cc1ccc(OCC(=O)OCC(=O)Nc2ccc(N3CCOCC3)cc2)cc1,0,0,-1,2,1,-1,x,x
CC(C)(C)c1ccc(/C=C/C(=O)N2CCOCC2)cc1,10,4,0,2,1,0,x,x
CCCn1cnc2scc(-c3ccc(C)cc3)c2c1=O,0,1,-1,0,-1,-1,x,x
Cc1ccc2nc3c(cc(C(=O)NCc4ccco4)c(=N)n3C3CCCC3)c(=O)n2c1,-1,-1,9.1*,0,0,-1,15*,3
CCn1c(SCC(=O)Nc2ccc(NC(=O)c3ccco3)cc2)nnc1-c1cccs1,-3,-1,-4,-3,0,-1,x,x
Cc1ccsc1/C=C1\SC(N)=NC1=O,7,1,3,1,0,-1,x,x
SMILES,hgDAF12 agonist,hcDAF12 agonist,SMARCA2 activ,DAX1 inh-1,DAX1 inh-2,ssDAF-12 act,SMARCA2 act conf,VP16 Luc act
CN(C)c1cccc(C(=O)Nc2cccc(S(=O)(=O)NC3=NCCC3)c2)c1,6,1,8.3*,-1,1,1,15*,5.3*
COc1ccc2c(c1OC)C(=O)N(c1ccc(C)cc1)C2,12*,4,9.4*,3,6.2*,-1,14*,8.4*
N#C/C(=C\c1cccnc1)c1nc2c(s1)CCCC2,10,1,8.5*,3,2,0,7,16*
O/N=C(/CCc1ccccc1)c1ccc2c(c1)OCCO2,11*,2,12*,3,1,-1,12*,12*
Cc1cc(C)n(C(=O)c2ccc(C)o2)n1,0,-1,8.7*,1,-1,-1,0,0
CCCc1cc(=O)n2[nH]c(-c3ccc(Cl)cc3)cc2n1,10,3,3,1,2,1,x,x
O=c1cc(CN2CCN(c3ccc(O)cc3)CC2)nc2scc(-c3ccccc3)n12,-1,3,-2,-2,-1,-1,x,x
COc1cccc(-c2ccc(SCC(=O)c3ccccc3)nn2)c1,3,-3,-1,0,0,-2,x,x
CCCCCn1nnnc1C1c2ccccc2OCC(=O)N1Cc1ccco1 (configuration not stated),1,-1,10*,1,x,-1,0,0
COc1cc(/C=N/NS(=O)(=O)c2ccc(C)cc2)ccc1OCc1cccc(C(=O)O)c1,10*,3,9.5*,2,-8,0,6,19*
CCc1ccccc1N=Nc1c(N)[nH]n(-c2ccccc2)c1=O,11*,1,10*,2,x,-1,8.1*,6.0*
COc1ccc(C(=O)Nc2cc(C(=O)NCCc3ccccc3)ccc2Cl)cc1,1,3,1,0,-1,-1,x,x
O=C(O)c1cn(C2CCCCC2)c2ccccc2c1=O,6,4,17*,1,2,-1,-1,0
COc1ccc(N2CC(C(=O)Nc3cc(C)on3)CC2=O)cc1 (configuration not stated),-2,-1,8.0*,1,0,-1,0,0
N/C(CCS(=O)(=O)c1ccc(Cl)cc1)=N\OC(=O)c1ccc(Cl)cc1,1,2,4,1,0,-2,x,x
Cc1ccc(NS(=O)(=O)c2c(C)[nH]c(=O)[nH]c2=O)cc1F,-2,0,-4,0,1,-1,x,x
